Laboratory results: PubChem BioAssay AID602274 (Sanford-Burnham Center for Chemical Genomics, 2012)
About 160 (0.044%) of roughly 360,000 compounds were called active. What follows is part of a selection rich in actives, with near analogues and random picks from the rest. Values without a mark were called inactive. Cut-off read from the data, not from the text of the source: active = survival enhancement above about 18%; inactive = the rest.

Experiment: compounds raising survival of dissociated human iPSCs – cell-based, ATPlite luminescence, primary screen (AID 602274);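 note: cells exposed to compounds for 16 hours before the ATP read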
Conditions: hiPSC single-cell survival, at 20 µM, hits give high values, 100% = ROCK inhibitor wells, 0% = DMSO

Row | SMILES | survival enhancement
1 | Cc1cccc(C(=O)Nc2ccccc2C(=O)NCc2cccnc2)c1 | 7.7%
2 | C[C@H](CO)N1C[C@H](C)[C@@H](CN(C)C(=O)C2CCCCC2)OCc2cnnn2CCCC1=O | 5.1%
3 | CC(=O)c1cnn(-c2cc(Oc3ccc(F)cc3)ncn2)c1C | 2.8%
4 | CCN(CC)C(=O)Oc1ccc(OC(=O)N(CC)CC)cc1 | -2.3%
5 | CN1CCN(C(=O)c2cnn(-c3ccccc3)c2NC(=O)c2ccc([N+](=O)[O-])cc2)CC1 | 0.5%
6 | Cc1c(C=O)c2ccccn2c1C(=O)c1ccncc1 | 0.1%
7 | C=CC(COCc1ccccc1)N(CC(=O)OC)S(=O)(=O)c1cc(Br)ccc1OC (stereo unspecified) | -0.4%
8 | CCOc1ccc(OCC)c(-c2c(=O)n(OCc3ccc(Cl)cc3)c3ccccc3[n+]2[O-])c1 | 0%
9 | Cc1cccc([C@@H]2[C@@H]3C(=O)N(Cc4ccccc4)C(=O)[C@@H]3[C@]3(Cc4ccc(Cl)cc4)C(=O)N(c4cccc(Cl)c4)C(=O)N23)c1 | -0.6%
10 | C=CCn1c(C23CC4CC(CC(C4)C2)C3)n[nH]c1=S | -0.3%
11 | COc1ccccc1P(=O)(c1ccccc1)c1ccccc1NC(C)=O (stereo unspecified) | -0.7%
12 | O=C(Nc1ccc(N2CCN(C(=O)c3ccccc3)CC2)c(Cl)c1)c1ncn[nH]1 | 0.4%
13 | CCc1ccc([C@@H]2CC(=O)[C@@H]3CN(S(=O)(=O)c4ccc(C)cc4)[C@H](c4ccc(Cl)cc4)C[C@@H]3N2S(=O)(=O)c2ccc(C)cc2)cc1 | 0.5%
14 | Cc1noc(C)c1CSc1nc2cc(S(=O)(=O)N3CCOCC3)ccc2o1 | 8.5%
15 | CC(=O)c1ccccc1NC(=O)COC(=O)C1COc2ccccc2O1 (stereo unspecified) | -0.2%
16 | C[n+]1ccccc1C1CCCC/C1=N\Nc1ccc([N+](=O)[O-])cc1[N+](=O)[O-] (stereo unspecified) | -1.7%
17 | O=C(NCc1ccccc1CN1CCCC1)c1cccc(S(=O)(=O)Nc2ccc(F)cc2)c1 | -0.3%
18 | N#Cc1ccccc1Sc1ccccc1C(=O)OCC(=O)NC1CCCCC1 | 1%
19 | COc1cc(OC)cc(C(=O)Nc2ncc3c(n2)CC(C)(C)CC3=O)c1 | 1.7%
20 | C=CCc1cccc2cc(C(=O)NC3CCCC3)c(=O)oc12 | 0.2%
21 | CC[C@H]1OC(=O)[C@H](C)[C@@H](O[C@H]2C[C@@](C)(OC)[C@@H](O)[C@H](C)O2)[C@H](C)[C@@H](O[C@@H]2O[C@H](C)C[C@H](N(C)C)[C@H]2O)[C@](C)(O)C[C@@H](C)[C@@H]2N[C@@H](COCCOC)O[C@H]([C@H]2C)[C@]1(C)O | 1.7%
22 | O=S(=O)(/N=C(/Nc1ccccc1)c1ccccc1)c1cccs1 | 4%

Row | SMILES | survival enhancement
23 | Cc1ccc2cccc(S(=O)(=O)N3CCN(c4ccccc4F)CC3)c2n1 | 0%
24 | O=C(Nc1ccncc1)c1c(F)cccc1F | 39.6% (active)
25 | C/C(=N\NS(=O)(=O)c1ccccc1)c1c(O)cc(C)oc1=O | -0.4%
26 | C[C@@H]1ON(C)[C@H]2C[C@H]3c4cc(N5CCN(C)CC5)ccc4CCN3C(=O)[C@@H]12 | -2.2%
27 | CC(C)(C)C(=O)NCCCNc1ccc([N+](=O)[O-])cc1 | -0.5%
28 | CCCNc1c(N)c(=O)c1=O | -0.6%
29 | O=C1CCC[C@@H]2CC(N3CCCCC3)C[C@@H]3CCN1[C@H]23 (stereo partly specified) | -1.2%
30 | CC(C)C[C@H](NC(=O)C1CCC(CNC(=O)[C@@H]2CCCN2C(=O)OC(C)(C)C)CC1)C(=O)O (stereo partly specified) | 0.8%
31 | CC1(C(=O)NCCc2c[nH]c3ccccc23)C=CC2(CCCCC2)N1C(=O)c1ccccc1 (stereo unspecified) | -0.6%
32 | O=C(c1ccc(F)cc1)c1cn(Cc2ccc(F)cc2)c2cc3c(cc2c1=O)OCCO3 | -1.1%
33 | O=C1CC2(CCCC2)C(=O)N1CN1CCN(S(=O)(=O)c2ccc(F)cc2F)CC1 | -0.8%
34 | COC(=O)c1ccc2nc(C3CCCCC3)c(Cc3cccc(F)c3)n2c1 | -0.3%
35 | Cn1cc(CN2CCCC(CO)C2)c(-c2ccc(Oc3ccccc3)cc2)n1 (stereo unspecified) | 4.5%
36 | CC(C)CCOc1ccc(C(=O)Nc2cc(S(=O)(=O)N3CCOCC3)ccc2N2CCOCC2)cc1 | -2.4%
37 | CC1(C(=O)NS(=O)(=O)c2cccc(F)c2)CCN1C(=O)Cc1cc(F)ccc1F (stereo unspecified) | 0.9%
38 | Cc1noc(C)c1NC(=O)Nc1ccc2c(c1)C(=O)N([C@H](C)CO)C[C@H](C)[C@@H](CN(C)C(=O)Nc1ccc(C(F)(F)F)cc1)O2 | -1.8%
39 | CN(Cc1ccc(F)cc1)C(=O)COc1ccc2ccccc2c1 | -0.4%
40 | COCCC(=O)N1CCC(Oc2ccc(C(=O)NCc3ccon3)cc2)CC1 | -0.4%
41 | OC[C@@H]1CN(Cc2ccc(Cl)cc2)C[C@H](n2cnc3c(NCc4ccncc4)ncnc32)O1 | 0.8%
42 | Cc1ccc(CCN2CC(C(=O)NCCc3ccccc3)CC2=O)cc1 (stereo unspecified) | 0.1%
43 | COc1cc(C(=O)NC(=S)NCc2ccco2)cc(OC)c1OC | -1.8%
44 | CNC(=O)NC(=O)C(OC(=O)c1cccc(S(=O)(=O)N2CCCCC2)c1)c1ccccc1 (stereo unspecified) | 0.1%

Row | SMILES | survival enhancement
45 | CC(/C=C/c1ccco1)=N/NC(=O)C1COc2ccccc2O1 (stereo unspecified) | -0.2%
46 | CC1CCCCC12NC(=O)N(CC(=O)N1CCN(c3ccccc3)CC1)C2=O (stereo unspecified) | -0.5%
47 | O=C(CS(=O)(=O)c1cn(Cc2ccc(Cl)cc2)c2ccccc12)N1CCOCC1 | 0.6%
48 | Cc1ccc(S(=O)(=O)N2CCOCC2)cc1NC(=O)COC(=O)c1cnccn1 | -1.4%
49 | CC(C)CN(CC(C)C)CC(O)CN(c1ccccc1)S(=O)(=O)c1ccccc1[N+](=O)[O-] (stereo unspecified) | -0.3%
50 | O=C(CSc1nnc(CN2CCCC2)n1-c1ccc(F)cc1)c1ccc2c(c1)OCO2 | 0%
51 | CCCS(=O)(=O)Nc1c(C(=O)O)[nH]c2ccccc12 | 0.3%
52 | O=C(COC(=O)C12CC3CC(CC(O)(C3)C1)C2)NC12CC3CC(CC(C3)C1)C2 | 4.1%
53 | CC(C)C(C)(C#N)NC(=O)CSc1nc2scc(-c3ccccc3)c2c(=O)[nH]1 (stereo unspecified) | -0.3%
54 | Cc1nc(C(F)(F)F)ccc1C(=O)N1CCC1(C)C(=O)NS(=O)(=O)c1ccc(F)cc1F (stereo unspecified) | -1.2%
55 | O=C(O)c1ccc([N+](=O)[O-])cc1Sc1ccsc1 | 6.3%
56 | COc1cccc(CNC(=O)CCN2C(=S)NC(C)(C)CC2C)c1 (stereo unspecified) | -0.7%
57 | O=C(O)c1ccc(-n2cccc2)cc1O | -3.7%
58 | CC1CCCC(NC(=O)COC(=O)c2ccccc2C(=O)N(C)C2CCCCC2)C1C (stereo unspecified) | 0.8%
59 | CCNC(=O)Nc1ccc(S(=O)(=O)Nc2cnc(C)nc2C)cc1 | -0.1%
60 | N#C/C(=C(\O)C(F)(F)F)c1nnc2n1CCCCC2 | 2%
61 | O=C(Nc1ccccc1-c1ccccc1)c1ccccc1[N+](=O)[O-] | 0.6%
62 | COc1ccc(C(=O)CSc2nnc(NC(=O)C3CC(=O)N(c4cccc(OC)c4)C3)s2)cc1 (stereo unspecified) | 0.9%
63 | CCOc1ncccc1C(=O)Nc1ccc2c(c1)OCCO2 | 0.1%
64 | COc1cc(OC)cc(-c2c(C#Cc3ccsc3)c3cc(-c4ccc(SC)cc4)ccc3n2C)c1 | 1.4%
65 | Cc1ccc(S(=O)(=O)N2CCN(C(=O)COC(=O)/C=C/c3cccc(Cl)c3)CC2)c(C)c1 | -0.9%
66 | CCc1nnc(NC(=O)C2CC(=O)N(c3ccc4c(c3)OCCO4)C2)s1 (stereo unspecified) | -0.7%

Row | SMILES | survival enhancement
67 | O=C(Nc1cccnc1)c1ccc(Cl)cc1[N+](=O)[O-] | -1.2%
68 | COc1cccc(CNC(=O)CN2C(=O)NC(Cc3ccccc3)(c3ccccc3)C2=O)c1 (stereo unspecified) | -1.1%
69 | COC(=O)c1ccc(CN2CCCC(C(=O)Nc3cccc(-n4cnnn4)c3)C2)cc1 (stereo unspecified) | 0.6%
70 | CCNC(=O)c1c(O)c2cccc3c2n(c1=O)CC3 | 8.3%
71 | COc1ccc2c(c1)c(=O)c(C(=O)c1ccc(Cl)cc1)cn2CC(=O)Nc1ccc(F)cc1 | 35.8% (active)
72 | CN1CCN(C(=O)c2ccc(-c3cc4nc(NCc5cccnc5)n(C)c(=O)c4s3)cc2)CC1 | -0.7%
73 | COc1ccc(-c2ccc(CNCCCN3CCOCC3)o2)cc1Cl | -1.8%
74 | C1=C(N2CCOCC2)/C(=C/c2nc3ccccc3[nH]2)CC1 | 3.5%
75 | Cc1ccccc1N1CCN(Cc2nc(Cc3ccccc3F)no2)CC1 | -0.1%
76 | C=CCn1nc(-c2ccccc2)c2c(C)onc2c1=O | 0.6%
77 | COCCNC(=S)c1ccc(OC)cc1 | 5.9%
78 | CNC(=O)c1nnc(Cc2ccc(Cl)cc2)o1 | 0.3%
79 | Cc1ccc(OS(=O)Nc2cccc3nccnc23)cc1 (stereo unspecified) | 1.2%
80 | CCOC(=O)c1c(C)[nH]c(C(=O)NCCN2CCOCC2)c1C | -0.1%
81 | O=C(NCc1cccnc1)c1cc(C2CCCN(C(=O)C3CCCCC3)C2)on1 (stereo unspecified) | 0.4%
82 | CCCOC(=O)CC1C(=O)NCCN1Cc1ccc(F)cc1 (stereo unspecified) | 0.4%
83 | CCOc1cc(/C=C/C(=O)OCC(=O)NCCN2C(=O)CSC2=O)ccc1OCC(C)C | 3%
84 | CCC(=NC1CC(C)(C)NC(C)(C)C1)C1=C(O)CC(C)(C)CC1=O | -1.8%
85 | CC(C)CCN1CCN(C/C=C/c2ccco2)CC1CCO (stereo unspecified) | -0.4%
86 | Cc1c(-c2nn(C)c(=O)c3ccccc23)oc2ccc(F)cc2c1=O | -1.5%
